# What was measured:
# Assay in all cases: DAPPL (digital affinity profiling via proximity ligation, sequencing); 10 mM Tris-HCl pH 7.5, 50 mM NaCl, 1 mM DTT, 4% glycerol, room temperature, 30 min; GST-TFs on glutathione beads, 16-mer random dsDNA library, 0.1% formaldehyde crosslink after washing; high values mean tight binding
# [1] = biological target: T1, FLI1 (Homo sapiens, UniProt Q01543 1-452); conditions: protein: recombinant; tags: N-terminal GST; dsDNA, one strand shown
# T1 sequence: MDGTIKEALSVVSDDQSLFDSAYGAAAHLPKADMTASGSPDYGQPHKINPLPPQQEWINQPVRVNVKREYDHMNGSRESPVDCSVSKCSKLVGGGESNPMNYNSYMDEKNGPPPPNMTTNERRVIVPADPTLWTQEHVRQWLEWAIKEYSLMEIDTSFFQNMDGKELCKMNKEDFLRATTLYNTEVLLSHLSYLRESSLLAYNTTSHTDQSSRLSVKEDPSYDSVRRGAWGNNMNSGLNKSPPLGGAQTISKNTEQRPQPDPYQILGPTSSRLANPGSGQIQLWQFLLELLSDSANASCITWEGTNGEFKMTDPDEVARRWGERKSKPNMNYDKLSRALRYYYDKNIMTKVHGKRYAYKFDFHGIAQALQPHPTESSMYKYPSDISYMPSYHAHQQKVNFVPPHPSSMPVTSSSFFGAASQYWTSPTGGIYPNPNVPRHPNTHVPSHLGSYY
# Outline: (§1)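 Pools of DNA-barcoded human transcription factors, expressed in yeast as GST fusions on glutathione beads and combined with a tag-only sample, were incubated with 200 nmole of a 16-mer random double-stranded DNA library. Incubation took 30 min at room temperature in Tris/NaCl/DTT/glycerol buffer and was followed by washing, 0.1% formaldehyde crosslinking, proximity ligation (BsaI/T4 ligase, 1 h, 37 °C), PCR amplification and sequencing on an Illumina NextSeq500. Binding signal is the ratio of a hexamer's read frequency for a factor to its frequency for the tag-only sample.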
# [2] = biological target: T2, ELK1 (Homo sapiens, UniProt P19419 1-428); conditions: protein: recombinant; tags: N-terminal GST; dsDNA, one strand shown
# T2 sequence: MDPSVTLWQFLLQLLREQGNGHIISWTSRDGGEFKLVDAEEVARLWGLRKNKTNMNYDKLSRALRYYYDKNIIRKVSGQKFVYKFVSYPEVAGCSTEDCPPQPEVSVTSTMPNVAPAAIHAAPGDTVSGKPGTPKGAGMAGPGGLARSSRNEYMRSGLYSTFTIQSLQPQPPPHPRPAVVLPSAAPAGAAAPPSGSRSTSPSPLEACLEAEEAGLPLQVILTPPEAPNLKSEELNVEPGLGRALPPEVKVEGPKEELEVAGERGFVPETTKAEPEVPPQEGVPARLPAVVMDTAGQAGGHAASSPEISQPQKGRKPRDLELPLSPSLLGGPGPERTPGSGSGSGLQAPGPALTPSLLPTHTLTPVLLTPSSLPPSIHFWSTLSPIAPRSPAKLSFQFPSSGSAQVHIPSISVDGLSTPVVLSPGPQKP
# Outline: as §1
# [3] = biological target: T3, GABPA (Homo sapiens, UniProt Q06546 1-454); conditions: protein: recombinant; tags: N-terminal GST; dsDNA, one strand shown
# T3 sequence: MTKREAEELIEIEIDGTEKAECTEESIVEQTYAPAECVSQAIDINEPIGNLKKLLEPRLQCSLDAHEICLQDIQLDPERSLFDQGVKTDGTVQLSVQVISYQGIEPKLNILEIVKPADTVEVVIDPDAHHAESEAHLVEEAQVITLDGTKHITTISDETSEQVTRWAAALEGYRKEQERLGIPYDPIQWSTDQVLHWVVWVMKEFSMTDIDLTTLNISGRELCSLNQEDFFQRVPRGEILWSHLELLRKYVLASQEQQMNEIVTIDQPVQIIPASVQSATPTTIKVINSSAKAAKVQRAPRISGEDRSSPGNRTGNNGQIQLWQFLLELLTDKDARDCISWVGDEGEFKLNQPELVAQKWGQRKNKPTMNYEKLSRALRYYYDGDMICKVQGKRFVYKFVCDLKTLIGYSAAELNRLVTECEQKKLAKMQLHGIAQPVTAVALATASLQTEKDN
# Outline: as §1
# [4] = biological target: T4, ERG (Homo sapiens, UniProt P11308 1-479); conditions: protein: recombinant; tags: N-terminal GST; dsDNA, one strand shown
# T4 sequence: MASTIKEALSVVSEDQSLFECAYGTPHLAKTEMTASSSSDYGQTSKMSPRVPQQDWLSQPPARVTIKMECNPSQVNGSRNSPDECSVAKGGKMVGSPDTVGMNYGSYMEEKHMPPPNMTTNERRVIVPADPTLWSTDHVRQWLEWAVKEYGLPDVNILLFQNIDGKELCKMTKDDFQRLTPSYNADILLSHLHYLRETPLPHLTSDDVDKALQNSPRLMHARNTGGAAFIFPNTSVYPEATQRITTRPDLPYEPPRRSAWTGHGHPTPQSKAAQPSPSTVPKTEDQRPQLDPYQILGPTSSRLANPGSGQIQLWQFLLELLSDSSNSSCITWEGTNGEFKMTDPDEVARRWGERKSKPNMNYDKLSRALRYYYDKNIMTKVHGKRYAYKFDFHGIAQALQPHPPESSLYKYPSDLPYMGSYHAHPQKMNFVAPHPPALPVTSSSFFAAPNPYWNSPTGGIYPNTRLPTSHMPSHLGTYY
# Outline: as §1
# [5] = biological target: ELF1 (Homo sapiens, UniProt P32519 1-619); conditions: protein: recombinant; tags: N-terminal GST; dsDNA, one strand shown
# Chain of ELF1 (P32519 whole entry): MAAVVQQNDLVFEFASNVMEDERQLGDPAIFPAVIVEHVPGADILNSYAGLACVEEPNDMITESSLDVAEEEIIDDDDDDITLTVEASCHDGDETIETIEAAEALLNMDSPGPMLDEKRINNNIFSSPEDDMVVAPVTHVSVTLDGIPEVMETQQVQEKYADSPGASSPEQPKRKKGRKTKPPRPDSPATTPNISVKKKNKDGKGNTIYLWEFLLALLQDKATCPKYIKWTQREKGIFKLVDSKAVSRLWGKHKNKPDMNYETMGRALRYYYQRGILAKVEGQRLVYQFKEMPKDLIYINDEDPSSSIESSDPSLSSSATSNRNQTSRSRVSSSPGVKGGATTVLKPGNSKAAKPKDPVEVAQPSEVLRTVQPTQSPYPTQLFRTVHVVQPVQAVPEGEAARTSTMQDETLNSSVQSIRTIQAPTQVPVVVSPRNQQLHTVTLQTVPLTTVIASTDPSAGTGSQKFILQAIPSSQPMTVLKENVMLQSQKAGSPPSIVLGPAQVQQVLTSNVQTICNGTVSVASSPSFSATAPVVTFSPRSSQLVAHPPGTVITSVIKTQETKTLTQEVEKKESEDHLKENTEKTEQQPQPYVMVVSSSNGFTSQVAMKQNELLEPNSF
# Outline: as §1
# [6] = biological target: T5, EHF (Homo sapiens, UniProt Q9NZC4 1-300); conditions: protein: recombinant; tags: N-terminal GST; dsDNA, one strand shown
# T5 sequence: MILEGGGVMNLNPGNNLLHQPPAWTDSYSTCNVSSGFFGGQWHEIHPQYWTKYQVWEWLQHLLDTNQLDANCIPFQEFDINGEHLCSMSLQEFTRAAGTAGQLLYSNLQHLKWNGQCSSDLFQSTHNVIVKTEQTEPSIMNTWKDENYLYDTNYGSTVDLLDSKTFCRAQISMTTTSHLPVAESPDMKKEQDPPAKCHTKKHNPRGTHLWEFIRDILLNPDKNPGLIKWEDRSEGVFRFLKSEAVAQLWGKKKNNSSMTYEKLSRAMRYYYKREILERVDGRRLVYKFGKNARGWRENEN
# Outline: as §1
# [7] = biological target: SPI1 (Homo sapiens, UniProt P17947 1-270); conditions: protein: recombinant; tags: N-terminal GST; dsDNA, one strand shown
# Outline: as §1
# [8] = biological target: SPIB (Homo sapiens, UniProt Q01892 1-262); conditions: protein: recombinant; tags: N-terminal GST; dsDNA, one strand shown
# Chain of SPIB (Q01892 whole entry): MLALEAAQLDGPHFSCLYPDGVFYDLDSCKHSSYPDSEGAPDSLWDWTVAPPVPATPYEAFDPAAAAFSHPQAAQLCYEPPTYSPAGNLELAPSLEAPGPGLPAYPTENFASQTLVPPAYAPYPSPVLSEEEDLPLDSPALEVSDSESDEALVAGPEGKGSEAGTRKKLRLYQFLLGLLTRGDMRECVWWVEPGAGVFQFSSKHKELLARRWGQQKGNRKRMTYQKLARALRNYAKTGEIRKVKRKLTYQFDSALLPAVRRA
# Outline: as §1
# [9] = biological target: T6, ELK3 (Homo sapiens, UniProt P41970 1-407); conditions: protein: recombinant; tags: N-terminal GST; dsDNA, one strand shown
# T6 sequence: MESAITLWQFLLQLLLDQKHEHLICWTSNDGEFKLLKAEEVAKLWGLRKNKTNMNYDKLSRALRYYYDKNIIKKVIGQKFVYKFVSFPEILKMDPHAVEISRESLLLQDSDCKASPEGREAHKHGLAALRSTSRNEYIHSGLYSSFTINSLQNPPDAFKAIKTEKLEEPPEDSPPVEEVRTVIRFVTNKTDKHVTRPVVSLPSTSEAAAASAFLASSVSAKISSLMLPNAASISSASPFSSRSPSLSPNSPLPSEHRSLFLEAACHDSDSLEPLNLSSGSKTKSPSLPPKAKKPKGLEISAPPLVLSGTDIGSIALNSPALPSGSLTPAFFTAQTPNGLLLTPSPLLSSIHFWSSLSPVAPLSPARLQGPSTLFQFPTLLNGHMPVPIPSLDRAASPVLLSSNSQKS
# Outline: as §1
# [10] = biological target: T7, FEV (Homo sapiens, UniProt Q99581 1-238); conditions: protein: recombinant; tags: N-terminal GST; dsDNA, one strand shown
# T7 sequence: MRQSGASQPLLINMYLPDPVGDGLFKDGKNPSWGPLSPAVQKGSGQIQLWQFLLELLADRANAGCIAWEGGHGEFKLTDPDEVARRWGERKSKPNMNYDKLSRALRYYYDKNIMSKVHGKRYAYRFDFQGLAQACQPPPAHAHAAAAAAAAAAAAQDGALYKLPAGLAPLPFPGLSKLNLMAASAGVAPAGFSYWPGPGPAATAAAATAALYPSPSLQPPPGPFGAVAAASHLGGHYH
# Outline: as §1
# [11] = biological target: ETV5 (Homo sapiens, UniProt P41161 1-510); conditions: protein: recombinant; tags: N-terminal GST; dsDNA, one strand shown
# Chain of ETV5 (P41161 whole entry): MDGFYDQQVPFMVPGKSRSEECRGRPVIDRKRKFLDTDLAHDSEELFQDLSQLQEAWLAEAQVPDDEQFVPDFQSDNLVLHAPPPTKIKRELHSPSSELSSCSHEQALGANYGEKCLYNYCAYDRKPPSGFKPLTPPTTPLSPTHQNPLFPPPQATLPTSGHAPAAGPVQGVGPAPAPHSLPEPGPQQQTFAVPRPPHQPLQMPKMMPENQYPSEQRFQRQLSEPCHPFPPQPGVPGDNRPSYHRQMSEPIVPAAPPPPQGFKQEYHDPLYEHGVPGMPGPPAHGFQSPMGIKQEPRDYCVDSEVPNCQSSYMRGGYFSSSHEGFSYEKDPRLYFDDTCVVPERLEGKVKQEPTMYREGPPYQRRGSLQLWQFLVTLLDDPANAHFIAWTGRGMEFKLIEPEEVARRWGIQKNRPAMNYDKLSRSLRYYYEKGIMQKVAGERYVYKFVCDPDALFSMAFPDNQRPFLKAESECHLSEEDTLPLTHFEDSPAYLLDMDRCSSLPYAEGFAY
# Outline: as §1
# [12] = biological target: HSF1 (Homo sapiens, UniProt Q00613 1-529); conditions: protein: recombinant; tags: N-terminal GST; chain copies: 3; dsDNA, one strand shown
# Chain of HSF1 (Q00613 whole entry): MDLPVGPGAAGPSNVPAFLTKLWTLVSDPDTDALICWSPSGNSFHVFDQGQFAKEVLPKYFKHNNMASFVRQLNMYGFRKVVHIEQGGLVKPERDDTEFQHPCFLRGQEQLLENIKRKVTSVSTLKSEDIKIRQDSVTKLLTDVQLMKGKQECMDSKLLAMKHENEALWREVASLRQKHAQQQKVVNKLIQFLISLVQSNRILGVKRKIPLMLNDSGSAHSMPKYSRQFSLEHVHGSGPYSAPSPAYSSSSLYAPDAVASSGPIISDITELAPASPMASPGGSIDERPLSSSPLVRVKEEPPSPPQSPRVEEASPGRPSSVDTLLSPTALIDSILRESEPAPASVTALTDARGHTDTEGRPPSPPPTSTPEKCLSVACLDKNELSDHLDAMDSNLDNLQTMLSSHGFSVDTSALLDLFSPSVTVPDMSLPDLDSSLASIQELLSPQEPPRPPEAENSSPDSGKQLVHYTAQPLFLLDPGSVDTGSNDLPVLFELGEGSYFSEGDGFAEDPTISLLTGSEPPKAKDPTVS
# Outline: as §1
# [13] = biological target: T8, SPIC (Homo sapiens, UniProt Q8N5J4 1-248); conditions: protein: recombinant; tags: N-terminal GST; dsDNA, one strand shown
# T8 sequence: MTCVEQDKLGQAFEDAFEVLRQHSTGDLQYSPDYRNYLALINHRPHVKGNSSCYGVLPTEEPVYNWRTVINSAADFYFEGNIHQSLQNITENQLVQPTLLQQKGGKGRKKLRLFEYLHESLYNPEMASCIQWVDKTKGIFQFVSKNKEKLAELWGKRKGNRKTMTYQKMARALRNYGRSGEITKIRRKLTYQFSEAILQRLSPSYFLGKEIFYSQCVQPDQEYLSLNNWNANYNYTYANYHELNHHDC
# Outline: as §1
# [14] = biological target: ELF4 (Homo sapiens, UniProt Q99607 1-663); conditions: protein: recombinant; tags: N-terminal GST; dsDNA, one strand shown
# Chain of ELF4 (Q99607 whole entry): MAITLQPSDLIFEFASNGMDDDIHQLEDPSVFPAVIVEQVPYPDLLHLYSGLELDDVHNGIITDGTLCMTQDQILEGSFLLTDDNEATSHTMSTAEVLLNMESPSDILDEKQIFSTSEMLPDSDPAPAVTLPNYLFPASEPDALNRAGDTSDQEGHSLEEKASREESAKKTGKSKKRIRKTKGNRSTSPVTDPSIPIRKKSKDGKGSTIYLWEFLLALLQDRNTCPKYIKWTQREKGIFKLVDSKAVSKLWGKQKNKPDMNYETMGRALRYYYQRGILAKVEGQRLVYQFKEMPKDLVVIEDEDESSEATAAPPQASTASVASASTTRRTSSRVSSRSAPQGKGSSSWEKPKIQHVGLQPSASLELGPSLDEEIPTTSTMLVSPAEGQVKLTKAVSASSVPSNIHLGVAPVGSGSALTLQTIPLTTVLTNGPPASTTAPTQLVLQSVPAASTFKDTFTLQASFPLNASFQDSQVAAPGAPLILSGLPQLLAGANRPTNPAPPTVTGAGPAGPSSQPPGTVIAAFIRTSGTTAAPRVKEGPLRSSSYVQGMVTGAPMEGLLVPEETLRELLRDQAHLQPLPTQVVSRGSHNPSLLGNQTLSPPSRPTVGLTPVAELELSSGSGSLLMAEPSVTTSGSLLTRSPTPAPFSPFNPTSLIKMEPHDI
# Outline: as §1
# [15] = biological target: T9, ELK4 (Homo sapiens, UniProt P28324-2 1-405); conditions: protein: recombinant; tags: N-terminal GST; dsDNA, one strand shown
# T9 sequence: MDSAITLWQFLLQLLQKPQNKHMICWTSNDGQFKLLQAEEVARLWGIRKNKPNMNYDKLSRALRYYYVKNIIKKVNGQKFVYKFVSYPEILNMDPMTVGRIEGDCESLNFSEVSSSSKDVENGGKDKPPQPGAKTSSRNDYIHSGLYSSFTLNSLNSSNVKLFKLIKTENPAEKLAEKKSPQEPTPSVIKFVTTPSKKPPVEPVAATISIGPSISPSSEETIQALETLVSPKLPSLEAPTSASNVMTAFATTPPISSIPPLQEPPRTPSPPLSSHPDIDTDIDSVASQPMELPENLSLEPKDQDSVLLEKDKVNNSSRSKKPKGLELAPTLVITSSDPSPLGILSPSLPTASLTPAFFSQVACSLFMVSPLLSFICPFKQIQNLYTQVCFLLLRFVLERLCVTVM
# Outline: as §1
# [16] = biological target: T10, ETV2 (Homo sapiens, UniProt O00321 1-342); conditions: protein: recombinant; tags: N-terminal GST; dsDNA, one strand shown
# T10 sequence: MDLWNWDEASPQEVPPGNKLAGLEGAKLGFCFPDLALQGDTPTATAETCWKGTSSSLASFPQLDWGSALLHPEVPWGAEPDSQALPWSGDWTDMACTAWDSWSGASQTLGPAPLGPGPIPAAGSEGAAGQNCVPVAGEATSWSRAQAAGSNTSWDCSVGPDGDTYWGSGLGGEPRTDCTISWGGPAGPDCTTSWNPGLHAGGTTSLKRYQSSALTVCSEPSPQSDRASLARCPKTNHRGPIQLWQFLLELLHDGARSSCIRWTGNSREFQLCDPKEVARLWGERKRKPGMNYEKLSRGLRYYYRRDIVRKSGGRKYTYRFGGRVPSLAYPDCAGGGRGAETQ
# Outline: as §1
# [17] = biological target: T11, ELF3 (Homo sapiens, UniProt P78545 1-371); conditions: protein: recombinant; tags: N-terminal GST; dsDNA, one strand shown
# T11 sequence: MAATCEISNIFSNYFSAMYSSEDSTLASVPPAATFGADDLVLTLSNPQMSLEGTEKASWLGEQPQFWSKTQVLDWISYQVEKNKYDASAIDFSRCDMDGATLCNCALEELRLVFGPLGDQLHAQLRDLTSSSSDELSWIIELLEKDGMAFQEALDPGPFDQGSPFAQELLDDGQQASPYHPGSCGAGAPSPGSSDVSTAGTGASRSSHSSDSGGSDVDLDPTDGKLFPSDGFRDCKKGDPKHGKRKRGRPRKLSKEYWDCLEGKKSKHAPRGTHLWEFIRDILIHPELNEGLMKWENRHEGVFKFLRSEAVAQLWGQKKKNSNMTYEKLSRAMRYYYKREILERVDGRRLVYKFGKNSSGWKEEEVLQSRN
# Outline: as §1
# [18] = biological target: CRX (Homo sapiens, UniProt O43186 1-299); conditions: protein: recombinant; tags: N-terminal GST; dsDNA, one strand shown
# Chain of CRX (O43186 whole entry): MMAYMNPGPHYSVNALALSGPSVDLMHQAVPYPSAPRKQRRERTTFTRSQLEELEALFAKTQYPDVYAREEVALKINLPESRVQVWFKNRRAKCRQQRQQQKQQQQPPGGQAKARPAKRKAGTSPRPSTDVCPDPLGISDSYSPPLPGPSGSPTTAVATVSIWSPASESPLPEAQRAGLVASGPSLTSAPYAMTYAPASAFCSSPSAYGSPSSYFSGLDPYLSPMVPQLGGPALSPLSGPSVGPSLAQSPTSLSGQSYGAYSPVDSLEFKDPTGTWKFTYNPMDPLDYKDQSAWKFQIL
# Outline: as §1
# [19] = biological target: ETV1 (Homo sapiens, UniProt P50549 1-477); conditions: protein: recombinant; tags: N-terminal GST; dsDNA, one strand shown
# Chain of ETV1 (P50549 whole entry): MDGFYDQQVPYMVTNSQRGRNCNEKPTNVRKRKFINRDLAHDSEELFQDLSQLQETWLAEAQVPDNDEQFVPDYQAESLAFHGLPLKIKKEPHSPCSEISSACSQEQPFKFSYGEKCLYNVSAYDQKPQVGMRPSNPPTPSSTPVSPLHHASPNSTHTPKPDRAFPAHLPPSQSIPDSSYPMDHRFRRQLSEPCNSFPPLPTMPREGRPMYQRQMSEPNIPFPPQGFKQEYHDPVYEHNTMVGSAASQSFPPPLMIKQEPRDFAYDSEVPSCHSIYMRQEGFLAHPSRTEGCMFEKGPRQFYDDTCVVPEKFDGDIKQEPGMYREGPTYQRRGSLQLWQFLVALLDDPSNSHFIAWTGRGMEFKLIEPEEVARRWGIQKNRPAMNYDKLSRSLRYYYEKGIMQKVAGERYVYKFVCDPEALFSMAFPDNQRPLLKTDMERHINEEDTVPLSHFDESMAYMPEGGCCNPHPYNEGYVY
# Outline: as §1
sequence,measurement,setting,value
TCACCT,binding signal,[1],"1.25 fold enrichment (6-mer frequency, TF over GST control)"
same,binding signal,[2],"1.31 fold enrichment (6-mer frequency, TF over GST control)"
same,binding signal,[3],"1.27 fold enrichment (6-mer frequency, TF over GST control)"
same,binding signal,[4],"1.23 fold enrichment (6-mer frequency, TF over GST control)"
same,binding signal,[5],"1.2 fold enrichment (6-mer frequency, TF over GST control)"
same,binding signal,[6],"1.21 fold enrichment (6-mer frequency, TF over GST control)"
same,binding signal,[7],"1.21 fold enrichment (6-mer frequency, TF over GST control)"
same,binding signal,[8],"1.13 fold enrichment (6-mer frequency, TF over GST control)"
same,binding signal,[9],"1.22 fold enrichment (6-mer frequency, TF over GST control)"
same,binding signal,[10],"1.17 fold enrichment (6-mer frequency, TF over GST control)"
same,binding signal,[11],"1.18 fold enrichment (6-mer frequency, TF over GST control)"
same,binding signal,[12],"1.03 fold enrichment (6-mer frequency, TF over GST control)"
same,binding signal,[13],"1.31 fold enrichment (6-mer frequency, TF over GST control)"
same,binding signal,[14],"1.33 fold enrichment (6-mer frequency, TF over GST control)"
same,binding signal,[15],"1.12 fold enrichment (6-mer frequency, TF over GST control)"
same,binding signal,[16],"1.21 fold enrichment (6-mer frequency, TF over GST control)"
same,binding signal,[17],"1.25 fold enrichment (6-mer frequency, TF over GST control)"
same,binding signal,[18],"1.15 fold enrichment (6-mer frequency, TF over GST control)"
same,binding signal,[19],"1.19 fold enrichment (6-mer frequency, TF over GST control)"

# Source: article PMC7862700, “An all-to-all approach to the identification of sequence-specific readers for epigenetic DNA modifications on cytosine”
